# Measurements published in PubChem BioAssay (NCATS).
# Inconclusive results are not listed. A call without a number means that no potency is given here. The source made the active and inactive calls. Calls follow the shape of the dose curve; as a rule, active = well fitted curve in the direction sought with a large enough effect; inconclusive = small, poorly fitted or top-dose-only effect, or another doubt; inactive = no such curve, though single readings can be large; an effect the other way counts as inactive or inconclusive.
# Columns and labels:
# [1] = Primary qHTS for inhibitors of nuclear receptor binding SET domain protein 2 (NSD2) in an isogenic RCH-ACV NSD2 p.E1099K mutant (9B) (AID 1645876); conditions: RCH-ACV NSD2 E1099K (9B) viability, CellTiter-Glo, 72 h; series mostly up to 44.9 µM
# [2] = Primary qHTS for inhibitors of nuclear receptor binding SET domain protein 2 (NSD2) in an RCH-ACV wild type WT cells (2C) (AID 1645877); conditions: RCH-ACV (leukaemia line) NSD2 WT (2C) viability, CellTiter-Glo, 72 h; series mostly up to 44.9 µM
# Also: nearly all actives have a fitted effect of over 70% in size.
# Potency is read from the fitted curve at half-maximal effect.
Structure (SMILES),Potency [1],Potency [2]
O=C1Nc2cc(Cl)ccc2Oc2ccccc21,inactive,inactive
Cc1c(N)cccc1C(F)(F)F,inactive,inactive
O=C(O)Cn1c(=O)n(Cc2ccc(Br)cc2F)c(=O)c2ccc(Cl)cc21,inactive,inactive
COc1ccc(CCC(C)=O)cc1,inactive,inactive
CSc1ccc(/C=C2/C(C)=C(CC(=O)O)c3cc(F)ccc32)cc1,inactive,inactive
CN1CC[C@H](c2c(O)cc(O)c3c(=O)cc(-c4ccccc4Cl)oc23)[C@H](O)C1,0.0211 µM (active),0.0106 µM (active)
CCN(CC)CC(=O)Oc1ccc(NC(C)=O)cc1,inactive,inactive
Cc1cc(O)c(C)c(C)c1O,inactive,inactive
Nc1ccc([N+](=O)[O-])c(C(F)(F)F)c1,inactive,inactive
OC1(c2ccccc2)CCNCC1,inactive,inactive
CCOC(=O)C(=O)CCCCCCl,inactive,inactive
Cc1onc(-c2c(Cl)cccc2Cl)c1C(=O)Cl,inactive,inactive
CCOc1ncc(F)c(=O)[nH]1,inactive,inactive
OCCCc1ccccc1,inactive,inactive
Cc1cccc(OCC(O)CNC(C)(C)C)c1C (stereo not drawn),inactive,inactive
CCOC(=O)C(O)c1ccccc1 (stereo not drawn),inactive,inactive
Cc1coc2ccccc2c1=O,inactive,inactive
Nc1cc(C(F)(F)F)ccc1S,9.44 µM (active),15 µM (active)
O=P(O)(O)OCC(O)CO (stereo not drawn),inactive,inactive
OCc1cccnc1,inactive,inactive
Cc1nc(N)nc(N)c1-c1ccc(Cl)c(Cl)c1,0.266 µM (active),0.299 µM (active)
O=C1Nc2ccccc2C1(c1ccc(O)cc1)c1ccc(O)cc1,21.1 µM (active),16.8 µM (active)
CCCCN(CCCC)C(C(N)=O)c1ccc(OC)cc1 (stereo not drawn),inactive,inactive
CCOC(=O)C(=O)CCc1ccccc1,inactive,inactive
Cc1sccc1Br,inactive,inactive
Nc1ccc2c(c1)CN1C(=O)c3ccccc3C1=N2,7.31 µM (active),8.2 µM (active)
CC(C)(C)C(=O)OCOC(=O)C1N2C(=O)CC2S(=O)(=O)C1(C)C (stereo not drawn),inactive,inactive

Structure (SMILES),Potency [1],Potency [2]
Cc1ccc2ccc(Cl)cc2n1,inactive,inactive
COC(=O)/C=C(/C)N,inactive,inactive
O=C(O)c1ccc(OCCN2CCCCC2)cc1,inactive,inactive
CCCOc1ccc2c(c1)CC[C@@H]1[C@@H]2CC[C@]2(C)C(OC)CC[C@@H]12 (stereo partly drawn),inactive,inactive
CCCCCCCC(=O)[O-].CCCCCCCC(=O)[O-].[Zn+2],inactive,inactive
O=C(O)Cn1cnnn1,inactive,inactive
CCCCOC(=O)CCCCCCCCC(=O)OCCCC,inactive,inactive
Brc1ccccc1-c1ccccc1,inactive,inactive
O=C(O)Cc1ccccc1Oc1ccc(Cl)cc1Cl,inactive,inactive
C1=CC2C3C=CC(C3)C2C1 (stereo not drawn),inactive,inactive
COc1ccc2cc(C=O)ccc2c1,inactive,inactive
Cc1ccc(C(C)OC(=O)C2(C)CCC(C(=O)O)C2(C)C)cc1 (stereo not drawn),inactive,inactive
Cc1cc(OCCOCC[N+](C)(C)Cc2ccccc2)ccc1C(C)(C)CC(C)(C)C,1.19 µM (active),1.19 µM (active)
COCCc1ccc(OCC2CO2)cc1 (stereo not drawn),inactive,inactive
COC(=O)c1cc(Cl)c(NC(C)=O)cc1OC,inactive,inactive
C[C@@]12CCC[C@H]1[C@@H]1CC[C@H]3C[C@@H](O)CC[C@]3(C)[C@H]1CC2,inactive,inactive
Cc1cnc(NS(=O)(=O)c2ccc(N)cc2)nc1,inactive,inactive
CC(C)NC(=O)c1ccc(C=O)cc1,inactive,inactive
CC(C)C(C)(C)C(C)(C)C(C)(C)S,inactive,inactive
N[C@@H](Cc1cc(I)c(O)c(I)c1)C(=O)O,inactive,inactive
CCOC(=O)c1ccc(O)c(O)c1,9.44 µM (active),13.3 µM (active)
O=C(O)c1[nH]n(-c2ccc(S(=O)(=O)O)cc2)c(=O)c1N=Nc1ccc(S(=O)(=O)O)cc1,inactive,inactive
Nc1c[n+](N2CCOCC2)no1,inactive,inactive
CC(C)CCCC(C)NCCC(C)C (stereo not drawn),inactive,inactive
CN(C)CCN1CCN(c2cccc(Cl)c2)C1=O,inactive,inactive
Cc1ncc([N+](=O)[O-])n1C,inactive,inactive
CC(C)(C)c1ccc(C(=O)CCCCl)cc1,inactive,inactive
